D3 ag: agonists of human D3 dopamine receptor; D3R DiscoveRx beta-arrestin cells, luminescence, 90 min; max activation, %; 410,000 tested, 0.58% active; AID 652048; in the data active = max activation above about 30%; note: 0% is about no effect
Target sequence (P35462 whole entry, looked up): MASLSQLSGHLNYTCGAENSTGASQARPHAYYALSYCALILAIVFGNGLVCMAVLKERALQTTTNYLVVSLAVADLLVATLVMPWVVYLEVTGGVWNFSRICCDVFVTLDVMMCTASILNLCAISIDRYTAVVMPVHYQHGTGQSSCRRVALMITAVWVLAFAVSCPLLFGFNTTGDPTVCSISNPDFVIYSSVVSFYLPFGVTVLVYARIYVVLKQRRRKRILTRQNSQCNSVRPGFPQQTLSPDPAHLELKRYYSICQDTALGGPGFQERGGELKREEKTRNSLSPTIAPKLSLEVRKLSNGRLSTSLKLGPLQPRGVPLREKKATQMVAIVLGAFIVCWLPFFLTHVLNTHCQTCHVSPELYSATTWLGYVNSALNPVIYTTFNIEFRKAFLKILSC
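Cells at 1500/well, incubated overnight, then treated with pinned compounds (dopamine as control) for 90 min at 37 degrees C. DiscoveRx reagent added for 30 - 60 minutes at room temperature; luminescence read.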
DRD3 antagonist: D3 dopamine receptor (human) antagonism. AID 652054. D3R cells, DiscoveRx beta-arrestin luminescence, antagonist mode; active compounds read low. max response, negative = inhibition, %. P35462. 360,000 tested, 2.5% active; in the data active = max response below about -50%; inconclusive = no clear call, values can overlap the other calls; note: % is set by controls: 0 for no effect and ±100 for the full control effect
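Cells plated overnight at 1500 cells/well, then exposed to library compounds with dopamine controls for 90 minutes at 37 degrees C. DiscoveRx reagent added for 30–60 minutes at room temperature; luminescence read, quantitative HTS format.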
GRP78 ERSR act: induces the endoplasmic reticulum stress response in human glioma cells. U87-MG GRP78 promoter luciferase reporter, 16 h. AID 602332. Potency, µM, for inactives: top-dose activation, hits mostly activators. 420,000 tested, 0.02% active; note: potency is the fitted concentration of half-maximal effect; series mostly up to about 76 µM; % of control where 0% means no effect; nearly all actives have a fitted effect of over 35% in size
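Stably transfected U87-MG human glioma cells carrying a GRP78-based luminescent sensor were seeded at 1000 cells/well, pin-dosed with compounds and incubated 16 h. Luciferase reagent was then added, and end-point luminescence was read after 10 min at room temperature.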
Nrf2 ARE act: activators of Nrf2 (ARE) signaling; 410,000 tested, 0.31% active; AID 624171; AREc32 ARE-luciferase reporter (MCF7-derived line), luminescence, 24 h; Potency, µM (series often up to 46.1 µM), for the others: top-dose activation, hits mostly activators; note: potency is the fitted concentration of half-maximal effect; % of control where 0% means no effect; nearly all actives have a fitted effect of over 65% in size
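Cells of the AREc32 ARE-luciferase line are plated in OPTI-MEM containing 5% FBS and left overnight at 37 deg C. Compounds are pinned in, incubation continues 24 hr, and firefly luciferase signal is then measured.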
Starred values were filed as active, the others as inactive; ? = inconclusive; / = no result shown; [ ] = another dose, or the depositor's remark. A selection: hits, their analogues and other compounds. The true share with any hit is near 3%. Unless noted, calls come from the whole dose curve; as a rule, active = well fitted curve in the direction sought with a large enough effect; inconclusive = small, poorly fitted or top-dose-only effect, or another doubt; inactive = no such curve, though single readings can be large; an effect the other way counts as inactive or inconclusive.

SMILES	D3 ag	DRD3 antagonist	GRP78 ERSR act	Nrf2 ARE act
CCc1nc(NCc2ccco2)c2oc3ccccc3c2n1	0.1	31.2	4.3%	9.9%
CC(CN1CCCCC1)OC(=O)c1ccc(Cl)cc1Cl (centres undefined)	-16.4	?	0.7%	0.1%
CN(Cc1ccccc1)/[N+]([O-])=N/Oc1ccc([N+](=O)[O-])cc1[N+](=O)[O-]	/	/	-11.5%	/
CC(C)Cn1c(C(C)C)nc([N+](=O)[O-])c1S(=O)(=O)c1ccc(F)cc1	-1.7	-16.8	-3.3%	22.4µM*
O=C(O)c1ccc(Sc2nnnn2-c2ccccc2)c([N+](=O)[O-])c1	0.8	-63.7*	-2.6%	0.0%
COc1cc(C=O)ccc1OCCCOc1ccccc1C(=O)O	4.5	-54.7*	0.6%	-2.1%
COC(=O)[C@@H]1[C@@H](C#N)C2(c3ccccc3-c3ccccc32)N(c2ccc(Cl)cc2)N1C#N	-6.2	-54.2*	-9.6%	13.2%
Cc1cnc(C(=O)Nc2nnc(C3CC3)s2)cn1	-1.0	23.8	-2.8%	-0.8%
CCCCC(=O)NC(c1ccc(Cl)cc1Cl)c1ccc2cccnc2c1O (centres undefined)	33.0*	-8.9	-4.3%	3.3%
O=C1NC(=O)C2C3C=CC(C3)C12 (centres undefined)	/	/	-2.7%	/
CN(C)CCCOc1nn(Cc2ccccc2)c2ccccc12	-86.9	-93.1*	-2.4%	4.6%
O=C(NCC1Cc2cccc(-c3cnccn3)c2O1)c1ccc(F)c(Cl)c1 (centres undefined)	/	/	-3.4%	/
CC1CCN(CCOc2cc(Cl)ccc2Cl)CC1	-4.6	?	-3.3%	-0.7%
O=C(N/N=C/c1c(Cl)cccc1Cl)c1ccccc1F	-5.2	6.9	3.0%	5.01µM*
Cn1c(C(=O)NCCCN2CCN(c3ccccc3F)CC2)cc2c(=O)[nH]c3ccccc3c21	12.0	-13.2	-3.4%	3.6%
Cc1ccc(C(=O)NC(=S)Nc2ccc(-c3ccc(CO)o3)cc2)cc1	60.7*	82.1	-3.3%	3.7%
Cc1ccc(-c2nc(-c3cc4cc(Cl)ccc4oc3=O)sc2C)cc1	/	/	-2.7%	/
O=[N+]([O-])c1cc(Br)c(O)c(/C=N/Nc2nnnn2-c2cccc3ccccc23)c1	-52.8	-85.5*	-4.7%	0.7%
Cc1ccc(C(=O)NCCN2CCC(n3c(=O)[nH]c4ccccc43)CC2)cc1	-14.6	-106.4*	/	5.6%
CCOC(=O)[C@H](CCc1ccccc1)N[C@H]1CCCN2CCC[C@@H](C(=O)O)N2C1=O	-11.3	/	-5.2%	/
CC(C)c1ccc(C(C)NC(=O)C2CCCC2)cc1 (centres undefined)	31.0*	-4.2	-2.1%	-1.2%
COc1ccc(COCC(O)CN2CCOCC2)cc1OC (centres undefined)	2.5	37.2	-2.7%	0.2%
COCC(=O)N1CCCc2ccccc21	-2.3	-18.5	0.5%	3.7%
CN(CCNC(=O)c1cccc(N2CCCC2=O)c1)Cc1ccccc1	0.4	-58.4*	0.6%	2.5%
CCCCc1cc(=O)oc2cc(OCC(=O)NC3CCN(Cc4ccccc4)CC3)ccc12	-15.5	-53.7*	4.0%	0.1%
SMILES	D3 ag	DRD3 antagonist	GRP78 ERSR act	Nrf2 ARE act
Cc1ncc2c(c1CNS(=O)(=O)N(C)C)CCN(C(=O)/C=C/c1ccccc1Cl)C2	/	/	-1.9%	/
COc1ccc(CCN(Cc2ccccn2)C(=S)Nc2ccccc2C)cc1OC	-1.7	27.8	-5.4%	-0.2%
Oc1c(C=Nc2cccnc2)sc2ccccc12	-3.7	-65.2*	-2.4%	11.1%
O=C(c1ccc2c(c1)N(Cc1cccc(Cl)c1)C(=O)c1ccccc1S2(=O)=O)N1CCCCCC1	-8.6	/	-1.3%	3.7%
O=C(CCN1CCc2ccccc2C1)Nc1ccc2c(c1)OCO2	-10.3	-67.1*	-4.3%	0.8%
COc1ccc(NC(=O)c2cc3c(=O)n(Cc4ccco4)ccc3nc2C)c(OC)c1	-0.7	/	3.1%	16.1%
N#C/C(=C/c1ccc(N2CCCCCC2)o1)c1ccc(F)cc1	-8.0	?	-10.6%	25.5%
COc1cccc(/C=C/c2ccccn2)c1O	5.9	-8.5	-9.9%	8.91µM*
O=S1(=O)CC(N2CCN(CC3CC3)CC2)CN1Cc1ccccc1 (centres undefined)	-7.4	-61.4*	-4.1%	0.3%
CCN(CC)c1ccc(/C=C2/SC(=O)N(C(C)C)C2=O)o1	-6.8	-91.4*	-9.8%	?
O=c1[nH]/c(=C/c2ccc3c(c2)OCO3)c(=O)[nH]/c1=C/c1ccc2c(c1)OCO2	/	/	-1.7%	/
COc1ccc2c(c1)OC(C)CN(CCNC(=O)C1CCOC1)C2 (centres undefined)	/	/	-5.5%	/
COc1ccc(CN2CCCC(n3cc(C(=O)NC4CCCC4)nn3)C2)c2ccccc12 (centres undefined)	/	/	-3.0%	/
O=[N+]([O-])c1cccc(-c2cnc3ccccc3n2)c1	-4.5	34.6	2.7%	6.31µM*
COc1ccccc1CNCC(=O)Nc1cc(S(=O)(=O)N2CCCCCC2)ccc1Cl	3.0	-60.3*	-3.6%	-0.2%
Cc1ccc(CN2CCN(/N=C/c3cc([N+](=O)[O-])ccc3Cl)CC2)cc1	-15.9	-60.5*	-3.5%	-1.0%
CCc1ccc2oc(C(=O)Nc3c(C)n(C)n(-c4ccccc4)c3=O)cc(=O)c2c1	-2.5	/	-5.3%	-0.9%
CN1c2ccccc2C(O)=C(C(=S)Nc2ccc(Cl)cc2)S1(=O)=O	3.9	-87.2*	?	0.3%
CNc1ccc(C=O)cc1Br	/	/	-1.6%	/
COC(=O)C1=CN(c2cccc(C)c2)C=C(C(=O)OC)C1c1cc(OC)c(O)c([N+](=O)[O-])c1	-5.2	-84.3*	0.0%	0.1%
COc1ccc(Br)cc1S(=O)(=O)NCCCN1CCOCC1	-12.9	-89.7*	-3.4%	0.0%
O=C(CN1CCCCCC1)Nc1cccc([N+](=O)[O-])c1	-6.7	-82.6*	-1.9%	6.6%
CC(C)[C@H]1CN=C2N(CCNC(=O)CCC3CCCCC3)[C@H](Cc3ccc(O)cc3)CN21	-61.8	-82.8*	-2.1%	0.4%
O=C(NC(=S)N1CCN(c2ccc([N+](=O)[O-])cc2)CC1)c1ccccc1	-0.2	-20.7	-0.8%	0.2%
O=S1(=O)C=C(Sc2nc3cc(Cl)ccc3o2)c2ccccc21	-15.7	-77.5*	-13.8%	8.91µM*
Cc1cccc(OCC(=O)Nc2ccc(C(=O)OCc3cc(=O)n4nc(C5CC5)sc4n3)cc2)c1	0.8	/	-2.1%	-0.5%

Screens as filed in PubChem BioAssay.
